Screening data: PubChem BioAssay, National Center for Advancing Translational Sciences (NCATS)
Sampled rows, rich in hits. Any-hit rate of the full collection: about 9.2%.
ELG1 genotox = genotoxicity induction in ELG1-luciferase HEK293T cells. HEK293T ELG1-luciferase reporter, luminescence, 16 h. Potency, µM (doses to about 46 µM), without a hit: top-dose activity change, positive = activation, most hits filed as activators. 1.3% of 330,000 active. AID 504466; note: % of control where 0% means no effect; nearly all actives have a fitted effect of over 60% in size
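16 hr compound incubation (37 °C, 5% CO2) of HEK293T cells carrying luciferase-tagged ELG1; luciferase then measured by ONE-Glo luminescence after 30 min at RT.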
NPC1 prom act = NPC1 promoter activation. Huh7 NPC1 promoter luciferase reporter, 24 h. Potency, µM (doses to about 9.22 µM), for inactives: at the highest dose activation, most hits filed as activators. 2.4% of 320,000 active; note: % of control where 0% means no effect; nearly all actives have a fitted effect of over 60% in size
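Readout is luciferase luminescence, reflecting NPC1 promoter activation in stably transfected Huh7 cells after 24 h compound exposure at 37 °C in reduced-serum medium with 10% FBS.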
ELG1 DNA repair = inhibitors of ELG1-dependent DNA repair in HEK293T cells. HEK293T ELG1-luciferase reporter, luminescence, 16 h; DNA damage induced by 5-fluorouridine. Potency, µM (highest dose often 46.1 µM), inactives show at the highest dose activity change, negative = inhibition, hits mostly inhibitors. 2.3% of 330,000 active; note: % is set by controls: 0 for no effect and ±100 for the full control effect; nearly all actives have a fitted effect of over 55% in size
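DMSO vehicle served as the neutral condition. Each well held 2,000 cells given 5-fluorouridine plus compound; after 16 hr at 37 °C/5% CO2, ONE-Glo was added and luciferase measured 30 min later.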
SMN2 splice up = enhancers of SMN2 splice variant expression; 2.8% of 210,000 active; Potency, µM (top dose mostly 46.1 µM), for the others: at the top dose activity change, positive = activation, hits mostly activators; HEK293 SMN2-luciferase splicing reporter, luminescence, 30-36 h; AID 1458; note: % of control where 0% means no effect; nearly all actives have a fitted effect of over 55% in size
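qHTS luciferase splicing reporter: luminescence rises when SMN2 exon 7 is included in transfected HEK293 cells. Compound exposure lasted 30-36 h at 37C, with 4.5 mM final sodium butyrate as control, followed by a ONE-Glo read.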
Rab9 promoter act = Rab9 promoter activation | Huh7 Rab9 promoter-luciferase reporter, luminescence, 24 h | Potency, µM (top dose mostly 9.22 µM), for inactives: at the highest dose activation, negative = inhibition, actives largely listed as activators | 2.8% of 320,000 active; note: % of control where 0% means no effect; nearly all actives have a fitted effect of over 60% in size
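Cell-based reporter: Huh7 stable for Rab9 promoter-driven luciferase, plated in reduced-serum medium with 10% FBS at 1500 cells/well, compound-treated 24 h at 37 °C, luminescence read after 10 min reagent.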
FLuc modulator = inhibits or activates purified firefly luciferase, miR-21 counter-screen. Potency, µM (titrated, usually from 57.5 µM), for inactives: at the top dose activity change, negative = inhibition, usual class: inhibitors. AID 588342. 6.9% of 360,000 active. purified FLuc, Km substrates, luminescence inhibition. P08659;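 note: plate controls were vehicle for no effect and reference inhibitor for full effect; nearly all actives have a fitted effect of over 55% in size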
Target sequence (P08659 whole entry, looked up): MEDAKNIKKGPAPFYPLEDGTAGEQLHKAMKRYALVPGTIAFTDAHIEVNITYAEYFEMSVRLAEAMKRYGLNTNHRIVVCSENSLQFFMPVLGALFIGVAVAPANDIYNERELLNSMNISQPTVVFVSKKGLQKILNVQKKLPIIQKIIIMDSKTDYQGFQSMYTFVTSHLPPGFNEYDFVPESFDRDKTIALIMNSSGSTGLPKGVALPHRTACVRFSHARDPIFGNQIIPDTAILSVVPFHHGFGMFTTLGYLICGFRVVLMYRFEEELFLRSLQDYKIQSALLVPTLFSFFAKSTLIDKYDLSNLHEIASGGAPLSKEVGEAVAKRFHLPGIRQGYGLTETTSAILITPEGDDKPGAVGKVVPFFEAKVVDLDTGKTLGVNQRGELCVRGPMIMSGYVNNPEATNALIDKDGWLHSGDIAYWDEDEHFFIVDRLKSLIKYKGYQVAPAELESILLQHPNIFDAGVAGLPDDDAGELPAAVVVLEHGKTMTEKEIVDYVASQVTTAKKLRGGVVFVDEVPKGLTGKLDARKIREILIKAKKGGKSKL
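Purified P. pyralis luciferase (10nM final) with 10uM D-luciferin and 10uM ATP (Km levels) in 50mM Tris acetate pH 7.5, 10mM Mg acetate, 0.01% Tween-20, 0.05% BSA; qHTS 6-point titration, ~60 µM downward; luminescence read.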
Starred values were filed as active, the others as inactive. Calls come from the whole dose curve; as a rule, active = well fitted curve in the direction sought with a large enough effect; inconclusive = small, poorly fitted or top-dose-only effect, or another doubt; inactive = no such curve, though single readings can be large; an effect the other way counts as inactive or inconclusive. Potency is the fitted concentration of half-maximal effect.

What do the screens show for `Oc1[nH]c2ccccc2c1/C=N/c1nccs1`?
ELG1 genotox: 8%; NPC1 prom act: inconclusive; ELG1 DNA repair: inconclusive; SMN2 splice up: inconclusive; Rab9 promoter act: inconclusive; FLuc modulator: 12µM*

Results for Cc1c(C(=O)Nc2ccc(F)cc2)nnn1-c1cccc(C(F)(F)F)c1 ?
ELG1 genotox: 4%; NPC1 prom act: -5%; ELG1 DNA repair: 5.8µM*; SMN2 splice up: -66%; Rab9 promoter act: -2%; FLuc modulator: -9%

What do the screens show for `CCCCC1=C(C(=O)OCC)C(C(=O)OCC)Oc2ccccc21` (stereo not given)?
ELG1 genotox: 1%; ELG1 DNA repair: -28%

What do the screens show for `O=C(c1cnn(C(=O)c2ccc(O)cc2)c1)c1ccccc1O`?
ELG1 genotox: -4%; NPC1 prom act: 2%; ELG1 DNA repair: 3%; SMN2 splice up: -6%; Rab9 promoter act: 0%; FLuc modulator: 3.8µM*

What do the screens show for `CN(C)C(CNC(=O)c1ccc(C2SCCS2)cc1)c1ccccc1` (stereo not given)?
ELG1 genotox: 17%; NPC1 prom act: 22%; ELG1 DNA repair: inconclusive; Rab9 promoter act: 12%; FLuc modulator: 17µM*

How did CN(Cc1nc(-c2ccc(Cl)cc2)no1)C(=O)CCN1C(=O)[C@H]2CC=CC[C@H]2C1=O do in these assays?
ELG1 genotox: -6%; NPC1 prom act: -2%; ELG1 DNA repair: inconclusive; Rab9 promoter act: -9%; FLuc modulator: 2%

What do the screens show for `COc1ccc(NC(=O)CN2CCN(CC(=O)Nc3ccc(F)cc3F)CC2)cc1`?
ELG1 genotox: 2%; NPC1 prom act: 10%; ELG1 DNA repair: 1%; Rab9 promoter act: 6%; FLuc modulator: -4%

How did O=C(O)c1ccc2nc3c(nc2c1)-c1ccccc1C3=O do in these assays?
ELG1 genotox: 3%; NPC1 prom act: 14%; ELG1 DNA repair: inconclusive; SMN2 splice up: 8%; Rab9 promoter act: inconclusive; FLuc modulator: 15µM*

What do the screens show for `Cc1ccc2c(CNCCc3ccco3)c(C(=O)O)n(Cc3ccc(F)cc3)c2c1`?
FLuc modulator: 1%

How did COc1ccccc1C(=O)Nc1ccc(Br)c2cccnc12 do in these assays?
ELG1 genotox: -7%; NPC1 prom act: 14%; ELG1 DNA repair: 7%; Rab9 promoter act: 10%; FLuc modulator: 12µM*

How did Fc1ccccc1NC(=S)N/N=C/c1ccccc1Br do in these assays?
ELG1 genotox: 4.5µM*; NPC1 prom act: inconclusive; ELG1 DNA repair: inconclusive; SMN2 splice up: 11µM*; Rab9 promoter act: 3.2µM*; FLuc modulator: 13µM*

How did Cc1cc(C)n2c(SC(C)C(=O)NC3(C#N)CCCCC3)nnc2n1 (stereo not given) do in these assays?
ELG1 genotox: 1%; NPC1 prom act: -5%; ELG1 DNA repair: 9%; Rab9 promoter act: 1%; FLuc modulator: 7%

How did COc1cccc(/C=C(\C#N)c2nc3ccccc3[nH]2)c1OCC(=O)O do in these assays?
ELG1 genotox: 5%; NPC1 prom act: -1%; ELG1 DNA repair: 18%; Rab9 promoter act: -1%; FLuc modulator: -26%

How did Cc1ccccc1C(=O)NC(=S)NCCc1ccccc1 do in these assays?
ELG1 genotox: -1%; NPC1 prom act: -1%; ELG1 DNA repair: 24%; SMN2 splice up: 2%; Rab9 promoter act: -2%; FLuc modulator: -4%

How did COc1ccc(-c2ccn(-c3cccc(F)n3)n2)cc1 do in these assays?
ELG1 genotox: inconclusive; NPC1 prom act: 3.2µM*; ELG1 DNA repair: inconclusive; SMN2 splice up: -55%; Rab9 promoter act: 2.2µM*; FLuc modulator: 15µM*

Results for CCCCCCNC(=O)CCc1c(C)nc2nc(-c3cc(OC)cc(OC)c3)nn2c1C ?
SMN2 splice up: 3%; FLuc modulator: 2%
